Results filed as inconclusive are left out. More than one record can exist for a structure, and the calls need not agree. Calls of active or inactive are those of the source. Rule for the calls: active = hit-call score of the fitted dose curve at least 0.9, where 1 is the maximum; inconclusive = response in the unintended direction; inactive = score below 0.9.
Assay: TOX21_p53_BLA_p2_viability: Viability Assessment in the Tox21 HCT-116 p53 Agonism Beta-lactamase Assay, Phase 2 (AID 2283591);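 note: compound exposure lasted 16 h at 37 °C; actives lower the ATP signal meaning cytotoxicity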
Excerpt: TOX21_p53_BLA_p2 is a cell-based, single-readout assay that uses HCT116, a human intestinal cell line, […] in a 1536-well plate.TOX21_p53_BLA_p2_viability is an assay readout measuring cellular ATP content and detected with CellTiter-Glo Luciferase-coupled ATP quantitation.TOX21_p53_BLA_p2_viability used a type of viability reporter where loss-of-signal activity can be used to understand changes in the cell viability. Furthermore, this assay endpoint can be referred to as a secondary readout, because this assay has produced multiple assay endpoints where this one serves a viability function. To generalize the intended target to other relatable targets, this assay endpoint is annotated to the cell cycle intended target family, where the subfamily is cytotoxicity.
Thawing Method: Place 14 mL of pre-warmed thaw medium into a 15 mL of conical tub. Remove the vial of cells to be thawed from liquid nitrogen and thaw rapidly by placing at 37C in a water bath with gentle agitation for 1-2 minutes. Decontaminate the vial by wiping with 70% ethanol before opening in a biological safety cabinet. Transfer the vial contents drop-wise into 14 mL of thaw medium in a sterile 15-mL conical tub. Centrifuge cells at 900 rpm for 4 minutes and resuspend in thaw medium. Transfer contents to the T75 tissue culture flask containing Thaw Medium and place flask in a humidified 37C/5% CO2 incubator. Switch to growth medium at first passage.Propagation Method: Aspirate medium, rinse once in DPBS, add 0.25% Trypsin/EDTA and swirl to coat the cell evenly. Add an equal volume of Growth Medium to inactivate Trypsin after 2-3 minutes incubation at 37C. Centrifuge cells at 900 rpm for 4 minutes and resuspend in growth medium. Cell should be passage or fed at least twice a week.Assay Protocol: Harvest cells from culture in growth medium and resuspend in assay medium. 2.2 Dispense 4000 cells/5 uL/well into 1536-well black/clear bottom plates using a Multidrop dispenser. After the cells were incubated at 37C for 5 hours, 23 nL of compounds dissolved in DMSO were transferred to the assay plate by a PinTool resulting in a 217-fold dilution. Incubate the plates for 16 hours at 37C, 5% CO2. Add 1 uL of 6X LiveBLAzer FRET B/G (CCF4-AM) Substrate Mixture to each well using a BioRAPTR dispenser and incubate the plates at room temperature for 2 hours. Measure fluorescence intensity at 460 and 530 nm emission and 405 nm excitation by an Envision detector. Data is expressed as the ratio of 460nm/530nm emissions. Add 4 uL of Cell-titer Glo to each well using BioRAPTR and incubate the plates at room temperature for […]. For cell viability readout that measures cytotoxicity, 4 ul/well of CellTiter-Glo reagent was added into the assay plates using a Flying Reagent Dispenser. After 30 min incubation at room temperature, the luminescence intensity in the plates was measured using a ViewLux plate reader.
For CC1COc2ccccc2N1 (stereo not given), the outcome was “inactive”. For CCC(=O)O[C@H]1CC[C@H]2[C@@H]3CCc4cc(O)ccc4[C@H]3CC[C@]12C, the outcome was “inactive”. For OC[C@]1(O)OC[C@@H](O)[C@H](O)[C@@H]1O, the outcome was “inactive”. For Clc1cc(Cl)c(OCC#CI)cc1Cl, the outcome was “inactive”. With CCCCCCCCCCCCCCCCCCOP(=O)([O-])OC1CC[N+](C)(C)CC1 the outcome was “inactive”. In the case of CCOc1ccc(NC(=S)Nc2ccc(OCC)cc2)cc1, the outcome is reported as “inactive”. With O=[Se](O)O the outcome was “inactive” and the AC50 was 7.1 µM (active). In the case of O=Cc1ccc([N+](=O)[O-])cc1, the outcome is reported as “inactive”. With Nc1c2ccccc2nc2ccccc12 the outcome was “inactive”. For O=C1C(=Cc2cccs2)CCCC1=Cc1cccs1, the outcome was “inactive”. In the case of Cc1ccc(/C(=C\CN2CCCC2)c2cccc(/C=C/C(=O)O)n2)cc1, the outcome is reported as “inactive”. For O=C1C(O)=C(O)C(=O)C(O)=C1O, the outcome was “inactive”. For COC(=O)c1ccccc1Cl, the outcome was “inactive”. With O=Cc1cccc([N+](=O)[O-])c1 the outcome was “inactive”. In the case of Cc1cc(C)cc(OCC2CNC(=O)O2)c1 (stereo not given), the outcome is reported as “inactive”. With O=C(O)Cc1cn(-c2ccccc2)nc1-c1ccc(Cl)cc1 the outcome was “inactive”. For CCCCCCCCN, the outcome was “inactive”. In the case of CC(NNC(=O)c1ccccc1)c1ccccc1 (stereo not given), the outcome is reported as “inactive”. In the case of C[C@H](CCC(=O)O)[C@H]1CC[C@H]2[C@@H]3CC[C@@H]4C[C@H](O)CC[C@]4(C)[C@H]3C[C@H](O)[C@]12C, the AC50 is reported as 80.9 µM (active) and the outcome is reported as “inactive”. With Brc1cc(Oc2cc(Br)c(Br)c(Br)c2Br)c(Br)c(Br)c1Br the outcome was “inactive”. For O=C(O)CCCl, the outcome was “inactive”. With OC[C@@H](O)C(O)[C@@H](O)CO (stereo not given in full) the outcome was “inactive”. For CCOc1nc2cccc(C(=O)OC(C)OC(=O)OC3CCCCC3)c2n1Cc1ccc(-c2ccccc2-c2nn[nH]n2)cc1 (stereo not given), the AC50 was 8.23 µM (active). For CC(C)C[C@@H](NC(=O)[C@@H](O)[C@H](N)Cc1ccccc1)C(=O)O, the outcome was “inactive”. In the case of Cc1cc(O)c2ccccc2c1O, the outcome is reported as “inactive”. In the case of CCC(=O)C(=O)CC, the outcome is reported as “inactive”. With CC1=C(CC(=O)O)c2cc(F)ccc2/C1=C\c1ccc(S(C)=O)cc1 (stereo not given) the outcome was “inactive”. With CCCCCCCCCCCCCCCCCCOCC(COP(=O)([O-])OCC[N+](C)(C)C)OC (stereo not given) the AC50 was 36.3 µM (active). For CNS(=O)(=O)CCc1ccc2[nH]cc(C3CCN(C)CC3)c2c1, the outcome was “inactive”. With CCCCCCCCCCCCCCCC(=O)O[C@@H]1[C@@H](O)[C@@H](O)[C@@H]([C@H](NC(=O)[C@@H]2C[C@@H](CCC)CN2C)[C@H](C)Cl)O[C@@H]1SC the outcome was “inactive”. In the case of NCCC(O)(P(=O)(O)O)P(=O)(O)O, the outcome is reported as “inactive”. In the case of NC(=O)C1c2ccccc2CCc2ccccc21, the outcome is reported as “inactive”. With Cc1c(C(=O)NCCO)[n+](=O)c2ccccc2n1[O-] the outcome was “inactive”. For COc1cc(NC(C)CCCN)c2ncccc2c1 (stereo not given), the outcome was “inactive”. For Cc1ccc(O)c(C(=O)c2ccccc2)c1, the outcome was “inactive”. For C=CC[N+]1([C@H]2C[C@H]3[C@@H]4CC[C@H]5C[C@H](OC(C)=O)[C@@H](N6CCCCC6)C[C@]5(C)[C@H]4CC[C@]3(C)[C@H]2OC(=O)CC)CCCCC1, the outcome was “inactive”. With CC(=O)c1ccc2c(c1)N(CCCN1CCN(CCO)CC1)c1ccccc1S2 the outcome was “inactive”. For O=C(CCCN1CCN2CCCC2C1)c1ccc(F)cc1 (stereo not given), the outcome was “inactive”.

— PubChem BioAssay (EPA / NIEHS)
